Screens (PubChem BioAssay)
A selection: hits, their analogues and other compounds. The true share with any hit is near 2.7%.
ANO1 activ – activates or potentiates the mouse TMEM16A chloride channel; Q8BHY3; HEK293 TMEM16A/YFP-H148Q/I152L, iodide quench fluorescence; stronger effect = lower value; B-score at 10 µM; hit rate 0.3% among 340,000;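 active = fluorescence-ratio B-score plate-corrected deviation score at least 3 library SD below zero, with starting fluorescence score within 5 deviations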;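 also: channel opened by trigger with iodide after compound preincubation; score built on the fluorescence ratio of max minus min over baseline; more negative score means more quench and so TMEM16A activation or potentiation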
TMEM16A inh – inhibitors of mouse TMEM16A calcium-activated chloride channel; HEK293 TMEM16A/YFP iodide influx fluorescence, ionomycin; normalized B-score (activity score, 25-100; higher = stronger inhibition) at 10 µM; AID 588511; hit rate 1.2% among 310,000;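 active = ratio plate-corrected score three or more library SD toward inhibition, starting fluorescence score within five deviations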;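 also: score derived from kinetic fluorescence span divided by baseline fluorescence per well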
PREPL inhibitor – inhibitors of human prolyl oligopeptidase-like enzyme PREPL; recombinant PREPL, fluorescence polarization activity-based probe; inhibition, % at 5.96 µM; hit rate 0.68% among 320,000; AID 2751; in the data active = inhibition above about 43%;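 also: 0% = enzyme with DMSO and 100% = wells lacking enzyme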
PP1 inh – PP1-alpha (human) inhibition in PP5 counter-screen; P62136; purified PP1alpha, OMFP fluorescence; inhibition, % at 6.7 µM; hit rate 0.9% among 320,000; AID 2235;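 active = inhibition above the mean inhibition of all tested compounds plus 3 SD, computed separately for each screening campaign, cut at about 15% in these data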
PP5 primary – inhibitors of human protein phosphatase 5 (PP5). AID 1987. inhibition, % at 6.7 µM. hit rate 0.18% among 320,000. P53041. purified PP5c, OMFP substrate fluorescence;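 active = inhibition above the campaign's mean inhibition across all tested compounds plus 3 SD, cut at about 9.5% in these data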;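 also: 0% = DMSO only and 100% = 100 µM cantharidin control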
FID counter – fluorescent intercalator displacement, NS3 helicase counter-screen; hit rate 0.17% among 290,000; inhibition, % at 7.9 µM; DNA fluorescent intercalator displacement, fluorescence; in the data active = inhibition above about 37%;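 also: 0% = vehicle and 100% = reference compound; higher means more ethidium bromide displaced from hairpin DNA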
TMEM16A reconf – re-confirmation of mouse TMEM16A chloride channel inhibitors; AID 652189; hit rate 39% among 2,300; shares compounds with TMEM16A inh; inhibition, % at 10 µM; HEK293 TMEM16A/YFP-H148Q, iodide quench fluorescence; ionomycin added to raise cell calcium;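 active = mean duplicate percent inhibition, scaled so buffer wells are 0 and the reference blocker 100, over three buffer SD above buffer mean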
HEK293 Ca mobil – alters calcium mobilization in TMEM16A HEK293 cells, counter-screen; hit rate 2% among 2,300; shares compounds with TMEM16A inh; calcium response (% of ionomycin), % at 10 µM; TMEM16A/YFP HEK293, Fluo4 calcium mobilization;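 active = duplicate-averaged calcium signal over 20% of the ionomycin maximum, relative to buffer baseline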;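 also: each well's signal is peak minus trough fluorescence divided by its pre-addition baseline; 0% = buffer wells and 100% = ionomycin wells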
Parental YFP cnt – acts in parental YFP-HEK293 cells lacking TMEM16A, counter-screen; shares compounds with TMEM16A inh; iodide YFP quench, ionomycin; YFP ratio F(max-min)/F0 at 10 µM; 2,300 tested, under 10 active;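 active = yellow fluorescent protein signal ratio exceeding the buffer control mean by over 5 SD of those controls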;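 also: ratio is mean of duplicate wells from kinetic YFP trace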
ClC-1 inh – rat ClC-1 inhibition, TMEM16A specificity screen; shares compounds with TMEM16A inh; CHO ClC-1-YFP, iodide influx fluorescence quench; iodide control reads 0, buffer control 100; ratio percent, % at 10 µM; 2,300 tested, under 10 active; AID 652236;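 active = duplicate-mean ratio percent above the mean of iodide-only control wells, which defines zero, plus 5 of their SD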;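 also: higher percent means stronger block of ClC-1 iodide influx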
* marks the source's active call; other numbers are inactive results; i = inactive; . = not tested or not shown.

SMILES	ANO1 activ	TMEM16A inh	PREPL inhibitor	PP1 inh	PP5 primary	FID counter	TMEM16A reconf	HEK293 Ca mobil	Parental YFP cnt	ClC-1 inh
COc1ccc(CC(NC(C)=O)C(=O)NC2CCN(c3nnnn3-c3ccccc3)CC2)cc1OC (stereo not drawn)	.	i	-4	-2	1	-7	.	.	.	.
Fc1nc(F)c(F)c(NCCCNc2c(F)c(F)nc(F)c2F)c1F	i	100*	9	0	4	6	52%*	i	-1	-28
COc1cc(OC)c(NC(=S)Nc2cc(Cl)cc(Cl)c2)cc1Cl	i	100*	3	2	1	2	18%*	i	-1.1	-34
O=C(Nc1ccc(Cl)cc1Cl)c1ccc(Br)o1	i	i	-6	-3	1	-9	.	.	.	.
CCOc1ccc(NC(=O)C2CCC(C)(C(=O)O)C2(C)C)cc1 (stereo not drawn)	i	25*	7	-2	4	-5	i	i	-1.1	-6
COc1ccc(NC(=O)c2cccnc2C(=O)O)c(OC)c1	i	i	5	3	0	6	i	i	-1.3	-10
NC(=S)N/N=C/c1ccc2ccccc2c1	i	i	-12	-7	2	3	.	.	.	.
S=C(NCCc1ccccc1)Nc1ccc(N2CCCCC2)cc1	.	i	7	6	3	-20	i	i	-1	-6
NC(N)=NN=C1CCCCCCCCCCC1	i	i	-9	0	1	7	i	i	-1	-8
CN(C(=S)NCCN1CCOCC1)C(c1ccccc1)c1ccccc1	i	i	-39	-4	3	8	.	.	.	.
CC(C)[C@H](N)c1cn([C@@H](CO)C(=O)N2CCNCC2)nn1	i	i	3	3	1	.	.	.	.	.
Cc1ccc(C)c(C(=O)COC(=O)c2ccc(C)c(S(=O)(=O)N3CCOCC3)c2)c1	.	.	5	11	5	.	.	.	.	.
O=[N+]([O-])c1ccc(O)c(-c2nc(-c3ccccc3)c(-c3cccs3)[nH]2)c1	i	25*	-8	-1	1	20	67%*	i	-0.9	-10
Cc1c(CN(C)C(=O)c2sc3cc(Cl)ccc3c2Cl)cnn1C	i	100*	-5	-2	0	-35	34%*	i	-1	-14
O=C(c1ccc(COc2ccc3c(c2)CCC3)o1)N1CCN(c2ccccc2)CC1	i	100*	20	2	1	-13	i	i	-1.1	-3
COc1ccc(CCN(C)C(=O)Cc2ccc(-c3ccccc3)cc2)cc1OC	i	25*	-2	5	1	-51	i	i	-1.2	-18
COc1ccc(-c2ccnc3nc(N4CCOCC4)nn23)cc1	i	i	12	-12	2	-16	.	.	.	.
O=C(Cc1coc2ccc3ccccc3c12)NCc1ccccc1	i	100*	-9	-1	2	-8	i	i	-0.99	-6
C[C@H](NC(=O)c1nc[nH]c1C(=O)NC1CCNCC1)C(=O)OCc1ccccc1	.	.	3	.	.	.	.	.	.	.
CCOC(=O)c1ccc(NC(=S)NCCc2ccccc2F)cc1	i	100*	-4	3	6	-10	20%*	i	-1.2	-17
O=C(CCC(=O)OCC(=O)c1ccc(F)cc1)NC1CCCCC1	i	25*	14	-1	-2	-9	i	i	-1.1	-14
COc1ccc(C(=O)CSc2ncnc3nc[nH]c23)cc1	i	i	3	-3	1	-2	.	.	.	.
Cc1nn(-c2ccccc2C(=O)O)c(=O)c2ccccc12	i	i	-6	-3	1	2	.	.	.	.
Cc1c(C(=O)N2CCCCC2)oc2ccc(S(=O)(=O)N3CC(C)CC(C)C3)cc12 (stereo not drawn)	i	25*	17	-1	3	-36	21%*	i	-0.96	-2
O=C(NC(=S)NCc1ccccc1)C1CCCCC1	i	i	5	0	2	-12	.	.	.	.
SMILES	ANO1 activ	TMEM16A inh	PREPL inhibitor	PP1 inh	PP5 primary	FID counter	TMEM16A reconf	HEK293 Ca mobil	Parental YFP cnt	ClC-1 inh
Cc1cc(C2C(=O)NC(=O)C2=O)c(C)cc1Br (stereo not drawn)	i	.	.	.	.	.	.	.	.	.
CCCNC(=O)CS(=O)(=O)Cc1nc(-c2cccc(OC)c2)oc1C	i	i	9	-1	0	-13	.	.	.	.
O=C1/C(=C/c2ccc(O)c(O)c2)Oc2cc(O)ccc21	i	i	3	-6	2	.	20%*	34%*	-1.5	-62
Cn1c(=O)c(=O)n(C)c2cc(S(=O)(=O)N3CCCCCC3)ccc21	i	25*	0	-2	0	1	i	i	-1.1	7
Cc1ccc(C(=O)NC(C(=O)OCc2cn3cc(Cl)ccc3n2)C(C)C)cc1 (stereo not drawn)	i	.	-4	0	0	.	.	.	.	.
Cc1cc(C)nc(N2N=C(C(C)(C)C)CC2=O)n1	i	i	11	0	0	-33	i	i	-1.1	-11
O=C(CSCc1nc2ccccc2[nH]1)N1CCN(c2ccc(F)cc2)CC1	i	25*	-24	-3	0	-16	20%*	i	-0.98	-16
O=C(CSCc1ccc(Cl)cc1)Nc1cc([N+](=O)[O-])ccc1O	i	i	0	1	2	0	.	.	.	.
COCCn1c(=NC(=O)CSCC(=O)N2CCOCC2)sc2ccccc21	i	i	-3	2	-1	-20	.	.	.	.
CCOC(=O)c1ccc(NC(=O)C2C3CCC(C3)C2C(=O)O)cc1 (stereo not drawn)	i	i	2	-1	-5	-3	.	.	.	.
COc1ccc(/C=C(\C#N)c2nc3ccccc3[nH]2)cc1O	i	.	.	.	.	-1	.	.	.	.
c1ccc2c(c1)OCC(c1csc3ncnc(N4CCCC4)c13)O2 (stereo not drawn)	i	25*	-1	1	1	-15	20%*	i	-0.96	-12
O=C(COC(=O)c1ccccc1Cl)NC1CCCCCC1	i	.	23	.	.	.	.	.	.	.
